# According to PubChem BioAssay (EPA / NIEHS):
# Inconclusive results are not listed. Some structures have more than one record in an assay (separate samples or runs), and their calls can disagree. Calls of active or inactive are those of the source. The calls were made as follows: active = hit-call score of the fitted dose curve at least 0.9, where 1 is the maximum; inconclusive = response in the unintended direction; inactive = score below 0.9.
# Legend:
# [1] = ACEA_ER_AUC_viability: ACEA Biosciences xCELLigence Real-Time Cell Analysis on Estrogen Receptor Agonism for Viability (AID 2283782);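 also: hit means loss of impedance signal meaning reduced cell growth or viability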
# Outline: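 Viability endpoint: reduced impedance area under the curve relative to DMSO, recorded by real-time electrode sensing over ~80 h of continuous exposure. Duplicate plates of T47D in hormone-depleted medium; eight concentrations, 1:4 dilutions, 100 uM maximum.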
# AR (gene 367) [2] = target: AR (gene 367) (UniProt P10275); experiment: ACEA_AR_agonist_80hr: ACEA Biosciences xCELLigence Real-Time Cell Analysis on Androgen Receptor Agonism for Proliferation (AID 2283783);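 also: hits increase impedance growth signal above DMSO baseline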
# Outline: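 Eight concentrations, 1:4 serial dilution from a 100 uM final top, in biological duplicate. Impedance-based real-time growth of 22Rv1 cells after overnight baseline, recorded hourly and read at 80 hours. Controls: testosterone, MG132, assay media.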
# [3] = STM_H9_NormalizedViability: Cytotoxicity Assessment at 120 hours in the Stemina devTOX quickPredict H9 human embryonic stem cell (hESC)-based Assay (AID 2283784)
# Outline: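 Here, H9 cells received test compound with daily medium renewal. Each plate included methotrexate references (1uM, 5 nM), 0.1% DMSO and media blanks; CellTiter-Fluor RFU was normalized to DMSO.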
# AR (gene 367) [4] = target: AR (gene 367) (UniProt P10275); experiment: ACEA_AR_antagonist_80hr: ACEA Biosciences xCELLigence Real-Time Cell Analysis on Androgen Receptor Antagonism for Proliferation (AID 2283787);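 also: 22Rv1 human prostate cancer cells with growth followed by electrical impedance; hits lower the impedance growth signal relative to DMSO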
# Outline: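 Impedance-based real-time growth of 22Rv1 prostate cells, read 80 h after dosing. Eight concentrations, 1:4 series, top 100 uM final (0.5% DMSO), n = 2; signal decrease scored against DMSO.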
# [5] = ATG_M_06_XSP1: Attagene TRANS-FACTORIAL Multi-Species (XSP1) HepG2 Assay for M06 Transcription Factor (Internal Marker) (AID 2283790)
# Outline: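 This background-control readout tracks M06 reporter mRNA, measured by RT-PCR and capillary electrophoresis. HepG2 cells transiently carrying the GAL4-UAS reporter panel were dosed for 24 h with 3 nM 6-alpha-fluorotestosterone added for partial AR stimulation; increases were scored relative to DMSO.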
# [6] = ATG_M_61_XSP1: Attagene TRANS-FACTORIAL Multi-Species (XSP1) HepG2 Assay for M61 Transcription Factor (Internal Marker) (AID 2283797)
# Outline: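 Background-control readout: reporter transcripts measured by RT-PCR and capillary electrophoresis 24 h after dosing transiently transfected HepG2 multi-reporter cells, with 3 nM 6-alpha-fluorotestosterone present. Fitted in the positive direction relative to DMSO.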
# [7] = target: frog Thyroid hormone Receptor alpha (TRa), thra-a (gene 397942) (UniProt P15204); experiment: ATG_frTRa_XSP1: Attagene TRANS-FACTORIAL Multi-Species (XSP1) HepG2 Assay for frog Thyroid hormone Receptor alpha (TRa) (AID 2283804)
# Outline: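 Reporter transcript induction, measured by RT-PCR with 6-FAM labelling and capillary electrophoresis, 24 hr after dosing transiently transfected HepG2 cells expressing a frog TRa-GAL4 fusion; medium contained 3 nM 6-alpha-fluorotestosterone; increase over DMSO scored.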
# [8] = tested on: turtle Thyroid Hormone Receptor, alpha (TRa), gene 101949057; experiment: ATG_trTRa_XSP1: Attagene TRANS-FACTORIAL Multi-Species (XSP1) HepG2 Assay for turtle Thyroid Hormone Receptor, alpha (TRa) (AID 2283806)
# Outline: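 After 24 h chemical exposure, reporter transcripts were measured by RT-PCR with fluorescent primer extension, HpaI digestion and capillary electrophoresis. Cells were transiently transfected HepG2 expressing exogenous NR-Gal4 chimeras; medium contained 3 nM 6-alpha-fluorotestosterone; fitted upward relative to DMSO.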
# [9] = target: zebrafish Thyroid Hormone Receptor alpha (TRa), thraa (gene 30670) (UniProt Q98867); experiment: ATG_zfTRa_XSP1: Attagene TRANS-FACTORIAL Multi-Species (XSP1) HepG2 Assay for zebrafish Thyroid Hormone Receptor alpha (TRa) (AID 2283807)
# Outline: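 Reporter transcripts driven by a chimeric zebrafish TRa–Gal4 protein were measured by RT-PCR with fluorescent labelling and capillary electrophoresis. These came from transiently transfected HepG2 cells after 24 h chemical exposure, with 3 nM 6-alpha-fluorotestosterone added; baseline was DMSO.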
# [10] = target: zebrafish Thyroid Hormone Receptor beta (TRb), thrb (gene 30607) (UniProt Q9PVE4); experiment: ATG_zfTRb_XSP1: Attagene TRANS-FACTORIAL Multi-Species (XSP1) HepG2 Assay for zebrafish Thyroid Hormone Receptor beta (TRb) (AID 2283809)
# Outline: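 HepG2 cells transiently transfected with multiplexed GAL4-UAS reporter units expressing chimeric zebrafish TRb–Gal4. Dosed 24 h with 3 nM 6-alpha-fluorotestosterone present; reporter mRNA measured by RT-PCR, HpaI digestion and capillary electrophoresis; gain of signal versus DMSO.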
# [11] = tested on: turtle Androgen Receptor (AR), gene 101947425; experiment: ATG_trAR_XSP1: Attagene TRANS-FACTORIAL Multi-Species (XSP1) HepG2 Assay for turtle Androgen Receptor (AR) (AID 2283786)
# Outline: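 Partial androgen stimulation is provided by 3 nM 6-alpha-fluorotestosterone in a multi-species trans-factorial panel expressing a turtle AR–GAL4 fusion in HepG2. After 24 h, reporter mRNA is measured by RT-PCR and capillary electrophoresis and fitted upward against DMSO.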
# [12] = target: Estrogen receptor beta (Homo sapiens) (UniProt Q92731); experiment: ATG_hERb_XSP1: Attagene TRANS-FACTORIAL Multi-Species (XSP1) HepG2 Assay for human Estrogen Receptor (ESR2) (AID 2283788)
# Outline: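 HepG2 cells transiently transfected with multiplexed GAL4-UAS reporter units carrying chimeric human ERβ-Gal4; 24 h compound exposure with 3 nM 6-alpha-fluorotestosterone present. Reporter mRNA quantified by RT-PCR, FAM labelling and capillary electrophoresis; gain-of-signal fitted versus DMSO.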
# [13] = target: GAL4 Transcription Factor (Internal Marker), GAL4 (gene 855828) (UniProt P04386); experiment: ATG_GAL4_XSP1: Attagene TRANS-FACTORIAL Multi-Species (XSP1) HepG2 Assay for GAL4 Transcription Factor (Internal Marker) (AID 2283789)
# Outline: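 This background-control endpoint measures GAL4-driven reporter mRNA via RT-PCR and capillary electrophoresis of labelled fragments. Transiently transfected HepG2 cells were treated 24 h, with 3 nM 6-alpha-fluorotestosterone included, and gain-of-signal was fitted against DMSO.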
# [14] = ATG_M_32_XSP1: Attagene TRANS-FACTORIAL Multi-Species (XSP1) HepG2 Assay for M32 Transcription Factor (Internal Marker) (AID 2283799)
# Outline: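 Reporter transcripts from the M32 internal-control unit measured by RT-PCR, FAM labelling, HpaI digestion and capillary electrophoresis after 24 h compound exposure of transfected HepG2, 3 nM 6-alpha-fluorotestosterone included; DMSO baseline, positive-direction fit.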
# [15] = target: Peroxisome proliferator-activated receptor gamma (Homo sapiens) (UniProt P37231); experiment: ATG_hPPARg_XSP1: Attagene TRANS-FACTORIAL Multi-Species (XSP1) HepG2 Assay for human Peroxisome Proliferator-activated Receptor gamma (PPARg) (AID 2283800)
# Outline: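 Reporter mRNA induction, measured by RT-PCR with capillary electrophoresis 24 h after dosing, scored as gain over DMSO. Transfected HepG2 cells express exogenous NR-Gal4 chimeras driving GAL4-UAS reporters; medium includes 3 nM 6-alpha-fluorotestosterone.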
# [16] = target: mouse Peroxisome Proliferator-activated Receptor gamma (PPARg), Pparg (gene 19016) (UniProt P37238); experiment: ATG_mPPARg_XSP1: Attagene TRANS-FACTORIAL Multi-Species (XSP1) HepG2 Assay for mouse Peroxisome Proliferator-activated Receptor gamma (PPARg) (AID 2283802)
# Outline: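 Readout is reporter mRNA induction, measured by RT-PCR with 6-FAM labelling, HpaI digestion and capillary electrophoresis, 24 h post-dose relative to DMSO. Transient multi-reporter transfection of human HepG2 with mouse PPARg–GAL4 fusion; 3 nM 6-alpha-fluorotestosterone included.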
# [17] = target: Nuclear receptor subfamily 1 group I member 2 (Mus musculus) (UniProt O54915); experiment: ATG_mPXR_XSP1: Attagene TRANS-FACTORIAL Multi-Species (XSP1) HepG2 Assay for mouse Pregnane X Receptor (PXR) (AID 2283803)
# Outline: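 Transiently transfected HepG2 cells expressing a receptor-Gal4 chimera drive a GAL4-UAS reporter; 3 nM 6-alpha-fluorotestosterone included. Reporter mRNA read 24 h post-dose by RT-PCR and capillary electrophoresis; gain of signal relative to DMSO.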
# Chain of AR (gene 367) (P10275 whole entry, looked up): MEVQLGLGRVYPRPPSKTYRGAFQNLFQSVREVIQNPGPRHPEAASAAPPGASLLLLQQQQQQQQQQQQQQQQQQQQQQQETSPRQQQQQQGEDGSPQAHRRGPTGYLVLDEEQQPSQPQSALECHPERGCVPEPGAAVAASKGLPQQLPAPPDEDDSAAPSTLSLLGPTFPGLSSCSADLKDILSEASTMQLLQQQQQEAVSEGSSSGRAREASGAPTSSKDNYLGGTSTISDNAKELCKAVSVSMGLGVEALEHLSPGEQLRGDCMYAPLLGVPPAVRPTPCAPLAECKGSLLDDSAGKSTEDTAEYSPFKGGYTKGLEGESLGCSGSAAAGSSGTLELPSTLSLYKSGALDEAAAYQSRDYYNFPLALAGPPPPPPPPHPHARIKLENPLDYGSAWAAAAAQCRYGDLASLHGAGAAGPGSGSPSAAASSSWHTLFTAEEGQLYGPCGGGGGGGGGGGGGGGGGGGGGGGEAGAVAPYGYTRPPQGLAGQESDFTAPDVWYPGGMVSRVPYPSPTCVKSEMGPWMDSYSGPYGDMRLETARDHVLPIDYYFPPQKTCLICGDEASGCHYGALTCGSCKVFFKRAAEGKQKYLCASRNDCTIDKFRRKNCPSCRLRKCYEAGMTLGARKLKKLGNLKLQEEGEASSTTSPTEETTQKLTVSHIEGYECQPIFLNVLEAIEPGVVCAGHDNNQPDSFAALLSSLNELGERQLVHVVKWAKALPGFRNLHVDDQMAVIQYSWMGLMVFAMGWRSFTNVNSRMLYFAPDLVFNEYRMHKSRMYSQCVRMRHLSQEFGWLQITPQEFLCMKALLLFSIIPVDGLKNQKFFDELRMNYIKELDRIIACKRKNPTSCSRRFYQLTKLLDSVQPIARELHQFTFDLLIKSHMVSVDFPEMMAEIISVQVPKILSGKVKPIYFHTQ
# Chain of zebrafish Thyroid Hormone Receptor beta (TRb), thrb (gene 30607) (Q9PVE4 whole entry, looked up, the tested form may be a part): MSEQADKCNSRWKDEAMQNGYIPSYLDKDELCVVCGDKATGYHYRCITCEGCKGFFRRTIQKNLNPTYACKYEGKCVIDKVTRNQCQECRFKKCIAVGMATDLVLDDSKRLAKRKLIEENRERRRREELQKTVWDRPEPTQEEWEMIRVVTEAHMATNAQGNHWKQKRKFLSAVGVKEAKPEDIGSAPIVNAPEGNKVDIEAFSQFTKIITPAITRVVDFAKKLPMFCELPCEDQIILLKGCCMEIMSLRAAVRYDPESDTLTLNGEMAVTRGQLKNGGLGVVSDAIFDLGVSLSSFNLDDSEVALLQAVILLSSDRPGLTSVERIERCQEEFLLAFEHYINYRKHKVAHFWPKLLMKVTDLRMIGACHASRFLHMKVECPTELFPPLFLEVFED
# Chain of zebrafish Thyroid Hormone Receptor alpha (TRa), thraa (gene 30670) (Q98867 whole entry, looked up, the tested form may be a part): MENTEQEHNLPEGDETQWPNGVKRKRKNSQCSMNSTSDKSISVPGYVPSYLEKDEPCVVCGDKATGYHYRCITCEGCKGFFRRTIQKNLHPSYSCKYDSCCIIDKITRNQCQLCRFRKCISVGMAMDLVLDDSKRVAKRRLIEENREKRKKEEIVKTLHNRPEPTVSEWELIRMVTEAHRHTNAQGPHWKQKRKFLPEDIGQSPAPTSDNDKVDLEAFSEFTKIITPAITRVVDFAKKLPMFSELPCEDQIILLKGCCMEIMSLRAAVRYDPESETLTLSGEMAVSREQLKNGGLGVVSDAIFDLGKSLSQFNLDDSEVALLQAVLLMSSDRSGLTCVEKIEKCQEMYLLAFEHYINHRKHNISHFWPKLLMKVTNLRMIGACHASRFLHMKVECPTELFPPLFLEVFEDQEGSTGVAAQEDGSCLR
# Chain of mouse Peroxisome Proliferator-activated Receptor gamma (PPARg), Pparg (gene 19016) (P37238 whole entry, looked up, the tested form may be a part): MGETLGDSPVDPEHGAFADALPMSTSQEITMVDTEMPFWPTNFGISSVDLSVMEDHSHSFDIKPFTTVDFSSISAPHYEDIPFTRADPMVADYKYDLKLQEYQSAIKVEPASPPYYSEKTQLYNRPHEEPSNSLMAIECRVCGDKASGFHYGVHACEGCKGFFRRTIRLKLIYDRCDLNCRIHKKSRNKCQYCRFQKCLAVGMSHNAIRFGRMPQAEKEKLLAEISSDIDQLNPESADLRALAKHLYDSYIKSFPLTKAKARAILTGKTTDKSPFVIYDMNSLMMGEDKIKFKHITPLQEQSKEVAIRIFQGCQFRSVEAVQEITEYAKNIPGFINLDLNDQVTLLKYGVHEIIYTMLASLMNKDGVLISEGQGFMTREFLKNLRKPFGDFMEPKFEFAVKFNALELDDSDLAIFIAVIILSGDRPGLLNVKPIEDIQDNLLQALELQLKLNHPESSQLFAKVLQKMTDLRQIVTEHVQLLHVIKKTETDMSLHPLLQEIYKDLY
# Chain of Nuclear receptor subfamily 1 group I member 2 (Mus musculus) (O54915 whole entry, looked up, the tested form may be a part): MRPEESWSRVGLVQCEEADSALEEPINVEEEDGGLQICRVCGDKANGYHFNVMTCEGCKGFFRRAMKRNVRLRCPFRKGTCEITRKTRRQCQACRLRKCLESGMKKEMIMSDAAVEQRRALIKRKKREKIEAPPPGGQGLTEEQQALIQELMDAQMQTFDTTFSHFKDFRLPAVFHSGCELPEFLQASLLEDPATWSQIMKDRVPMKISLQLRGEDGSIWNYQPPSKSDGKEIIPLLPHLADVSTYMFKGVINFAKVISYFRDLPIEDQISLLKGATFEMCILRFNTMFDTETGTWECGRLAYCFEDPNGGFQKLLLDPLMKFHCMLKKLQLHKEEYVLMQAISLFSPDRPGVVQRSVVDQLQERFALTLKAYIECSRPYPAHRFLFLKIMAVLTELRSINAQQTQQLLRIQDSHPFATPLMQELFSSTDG
# Chain of Estrogen receptor beta (Homo sapiens) (Q92731 whole entry, looked up, the tested form may be a part): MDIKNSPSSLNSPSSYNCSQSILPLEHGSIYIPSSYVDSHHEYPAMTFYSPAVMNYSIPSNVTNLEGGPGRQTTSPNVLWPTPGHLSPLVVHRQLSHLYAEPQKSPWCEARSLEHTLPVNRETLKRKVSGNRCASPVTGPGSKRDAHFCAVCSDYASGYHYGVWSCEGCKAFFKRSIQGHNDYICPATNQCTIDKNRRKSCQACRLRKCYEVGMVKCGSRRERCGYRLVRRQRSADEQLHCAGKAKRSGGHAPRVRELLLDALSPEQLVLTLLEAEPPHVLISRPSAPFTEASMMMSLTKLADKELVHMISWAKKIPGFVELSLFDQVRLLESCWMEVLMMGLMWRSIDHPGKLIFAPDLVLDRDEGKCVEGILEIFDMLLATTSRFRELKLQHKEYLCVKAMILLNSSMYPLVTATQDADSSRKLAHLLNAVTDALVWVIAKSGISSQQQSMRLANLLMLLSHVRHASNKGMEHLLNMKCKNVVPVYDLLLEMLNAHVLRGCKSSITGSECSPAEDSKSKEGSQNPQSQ
# Chain of GAL4 Transcription Factor (Internal Marker), GAL4 (gene 855828) (P04386 whole entry, looked up, the tested form may be a part): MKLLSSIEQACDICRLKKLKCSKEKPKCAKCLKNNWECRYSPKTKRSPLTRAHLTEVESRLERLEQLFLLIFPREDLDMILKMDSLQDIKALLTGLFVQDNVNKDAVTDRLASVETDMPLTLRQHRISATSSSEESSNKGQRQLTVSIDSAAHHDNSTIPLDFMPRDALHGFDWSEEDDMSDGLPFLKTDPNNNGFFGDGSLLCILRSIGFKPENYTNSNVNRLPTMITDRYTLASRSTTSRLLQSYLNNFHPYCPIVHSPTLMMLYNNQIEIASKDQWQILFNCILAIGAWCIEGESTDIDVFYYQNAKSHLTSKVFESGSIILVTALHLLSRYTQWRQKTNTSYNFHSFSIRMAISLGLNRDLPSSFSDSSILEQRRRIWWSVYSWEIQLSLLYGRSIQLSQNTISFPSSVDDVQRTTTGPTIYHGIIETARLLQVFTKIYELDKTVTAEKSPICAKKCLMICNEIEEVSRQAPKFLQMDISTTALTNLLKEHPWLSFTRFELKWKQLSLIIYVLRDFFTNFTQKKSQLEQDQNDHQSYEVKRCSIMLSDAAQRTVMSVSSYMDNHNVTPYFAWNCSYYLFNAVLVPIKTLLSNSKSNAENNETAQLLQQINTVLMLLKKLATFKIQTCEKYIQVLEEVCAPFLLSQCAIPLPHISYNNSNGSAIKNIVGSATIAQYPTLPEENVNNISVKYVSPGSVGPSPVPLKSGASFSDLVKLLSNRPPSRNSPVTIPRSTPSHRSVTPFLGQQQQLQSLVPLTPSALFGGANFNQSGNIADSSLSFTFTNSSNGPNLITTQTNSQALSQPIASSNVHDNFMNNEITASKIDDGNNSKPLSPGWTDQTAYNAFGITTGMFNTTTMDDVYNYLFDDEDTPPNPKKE
# Chain of Peroxisome proliferator-activated receptor gamma (Homo sapiens) (P37231 whole entry, looked up, the tested form may be a part): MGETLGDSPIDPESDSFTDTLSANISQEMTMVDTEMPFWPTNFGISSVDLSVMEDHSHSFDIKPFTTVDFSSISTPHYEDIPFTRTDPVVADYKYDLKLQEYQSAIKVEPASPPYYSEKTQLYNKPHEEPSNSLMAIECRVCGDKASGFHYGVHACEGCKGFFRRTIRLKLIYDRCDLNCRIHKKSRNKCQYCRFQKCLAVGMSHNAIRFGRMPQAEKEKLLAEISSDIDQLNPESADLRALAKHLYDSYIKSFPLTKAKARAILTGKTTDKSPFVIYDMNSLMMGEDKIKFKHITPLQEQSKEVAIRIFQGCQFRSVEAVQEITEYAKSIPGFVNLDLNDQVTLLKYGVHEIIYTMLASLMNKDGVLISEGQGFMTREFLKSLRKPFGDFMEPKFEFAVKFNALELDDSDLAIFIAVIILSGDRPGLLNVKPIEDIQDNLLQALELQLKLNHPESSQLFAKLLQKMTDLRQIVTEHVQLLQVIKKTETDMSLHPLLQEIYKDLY
# Chain of frog Thyroid hormone Receptor alpha (TRa), thra-a (gene 397942) (P15204 whole entry, looked up, the tested form may be a part): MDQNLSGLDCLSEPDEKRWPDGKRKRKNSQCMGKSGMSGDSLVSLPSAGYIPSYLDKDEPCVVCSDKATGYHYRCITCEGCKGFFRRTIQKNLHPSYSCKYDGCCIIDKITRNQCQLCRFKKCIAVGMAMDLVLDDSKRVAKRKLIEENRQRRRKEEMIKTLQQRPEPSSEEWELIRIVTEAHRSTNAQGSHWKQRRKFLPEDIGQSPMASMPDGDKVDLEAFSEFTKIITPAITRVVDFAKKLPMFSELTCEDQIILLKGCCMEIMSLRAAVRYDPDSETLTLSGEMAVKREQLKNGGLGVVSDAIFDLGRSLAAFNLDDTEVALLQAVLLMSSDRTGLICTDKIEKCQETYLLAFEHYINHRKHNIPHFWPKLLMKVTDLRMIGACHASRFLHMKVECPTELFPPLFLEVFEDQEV
smiles,measurement,setting,value
O=C=NCCCCCCN=C=O,outcome,[1],inactive
CC(C)(O)c1ccc(CNC(=O)c2cccnc2Oc2ccc3nonc3c2)cc1,outcome,[1],inactive
CCCC(=O)OCCC(C)C,outcome,[1],inactive
CCCCCCCC[Si](OCC)(OCC)OCC,AC50,[1],89.3 µM (active)
same,outcome,[1],inactive
NC(=O)c1nc(-c2cccc(-c3cc(F)ccc3OCC(F)(F)C(F)(F)F)c2)n[nH]1,AC50,[1],94 µM (active)
same,outcome,AR (gene 367) [2],inactive
same,AC50,[3],0.683 µM (active)
same,AC50,AR (gene 367) [4],18.4 µM (active)
c1ccc2n[nH]nc2c1,outcome,[1],inactive
O=CCCCC=O,AC50,[1],40 µM (active)
CCN(Cc1cccc(S(=O)(=O)O)c1)c1ccc(C(=C2C=CC(=[N+](CC)Cc3cccc(S(=O)(=O)O)c3)C=C2)c2ccccc2S(=O)(=O)[O-])cc1,outcome,[1],inactive
CCCOC(=O)c1cc(O)c(O)c(O)c1,outcome,[1],inactive
CCCCCCCCCCCCO,AC50,[1],68.3 µM (active)
Oc1ccccc1,outcome,[1],inactive
CC[C@@H]1C[C@H](N(Cc2cc(C(F)(F)F)cc(C(F)(F)F)c2)C(C)=O)c2cc(C(F)(F)F)ccc2N1C(=O)OC(C)C,AC50,[1],3.79 µM (active)
O=C(OCCCCCCOC(=O)c1ccccc1)c1ccccc1,outcome,[1],inactive
CCO[Si](CCCNC(N)=O)(OCC)OCC,outcome,[1],inactive
CC(=O)N1CCN(c2ccc(OC[C@H]3CO[C@](Cn4ccnc4)(c4ccc(Cl)cc4Cl)O3)cc2)CC1,AC50,[1],86.7 µM (active)
same,outcome,[3],inactive
O=C(O)Cn1c(=O)n(Cc2ccc(Br)cc2F)c(=O)c2ccc(Cl)cc21,outcome,[1],inactive
same,outcome,AR (gene 367) [4],inactive
Clc1cc(Cl)c2c(c1)N=C1CCCCCN1C2,outcome,[1],inactive
same,outcome,[3],inactive
Cc1ccc(C(C)C)cc1,outcome,[1],inactive
same,outcome,AR (gene 367) [4],inactive
O=C(O)c1ccccc1C(=O)OCc1ccccc1,outcome,[1],inactive
same,outcome,AR (gene 367) [2],inactive
same,outcome,AR (gene 367) [4],inactive
CC(C)(C)c1cc(/C=C2\SC(N)=NC2=O)cc(C(C)(C)C)c1O,AC50,[1],31.6 µM (active)
same,outcome,[3],inactive
CN1C(=O)CC[C@H]1c1cccnc1,outcome,[1],inactive
same,outcome,[3],inactive
COc1cc(C(=O)NC2CCN(C)CC2)ccc1Nc1ncc2c(n1)N(C1CCCC1)CC(F)(F)C(=O)N2C,outcome,AR (gene 367) [2],inactive
same,AC50,[3],0.0449 µM (active)
same,AC50,AR (gene 367) [4],0.0058 µM (active)
CCCCCCCCOC(=O)c1cc(O)c(O)c(O)c1,AC50,[1],10 µM (active)
same,AC50,[3],2.44 µM (active)
CCCCCCCCCC(=O)O,outcome,[1],inactive
same,outcome,AR (gene 367) [4],inactive
Oc1ccc2ccccc2c1,outcome,AR (gene 367) [2],inactive
same,outcome,AR (gene 367) [4],inactive
Cc1occc1C(=O)Nc1ccc(C(=O)N2CCC(F)(F)/C(=C\C(=O)N3CCC(N4CCCCC4)CC3)c3ccccc32)cc1,outcome,AR (gene 367) [2],inactive
same,AC50,AR (gene 367) [4],42.3 µM (active)
COc1cccc([C@H](O)C2CCN(CCc3ccc(F)cc3)CC2)c1OC,outcome,[1],inactive
same,outcome,[3],inactive
Cc1cn([C@H]2C[C@H](N=[N+]=[N-])[C@@H](CO)O2)c(=O)[nH]c1=O,outcome,[1],inactive
same,outcome,[3],inactive
CO[C@H]1/C=C/O[C@@]2(C)Oc3c(C)c(O)c4c(O)c(c(/C=N/N5CCN(C)CC5)c(O)c4c3C2=O)NC(=O)/C(C)=C\C=C\[C@H](C)[C@H](O)[C@@H](C)[C@@H](O)[C@@H](C)[C@H](OC(C)=O)[C@@H]1C,outcome,[3],inactive
CCOC(=O)O[C@H](C)OC(=O)c1ccc2c(c1)cc(C(=O)NC1CCN(C(C)C)CC1)n2Cc1cc(-c2ccc(Cl)s2)on1,AC50,[1],5.33 µM (active)
same,outcome,[3],inactive
C[C@]12CC[C@@H]3c4ccc(O)cc4CC[C@H]3[C@@H]1CCC2=O,outcome,[5],inactive
same,outcome,[6],inactive
same,outcome,[7],inactive
same,outcome,[8],inactive
same,outcome,[9],inactive
same,outcome,[10],inactive
CN(C)C(=O)C1(N2CCCCC2)CCN(CC[C@@]2(c3ccc(Cl)c(Cl)c3)CN(C(=O)c3ccccc3)CCO2)CC1,AC50,[1],10.3 µM (active)
same,AC50,[3],9.2 µM (active)
same,AC50,AR (gene 367) [4],13.6 µM (active)
CCCCCCCCCCCC[N+](C)(C)C,AC50,[1],50 µM (active)
same,AC50,[3],8.63 µM (active)
COCC(C)OCC(C)OCC(C)O (configuration not stated),outcome,[1],inactive
same,outcome,AR (gene 367) [2],inactive
same,outcome,AR (gene 367) [4],inactive
CCN(Cc1cccnc1)C(=O)c1cccc(Cl)c1[C@]1(C)C(=O)N(Cc2ccc(OC)cc2OC)c2ccc(Cl)cc21,outcome,[1],inactive
same,outcome,AR (gene 367) [2],inactive
same,AC50,AR (gene 367) [4],32 µM (active)
Cc1c2ccccc2c(C)c2c1ccc1ccccc12,AC50,[1],20.1 µM (active)
same,outcome,[3],inactive
same,outcome,[11],inactive
same,AC50,AR (gene 367) [4],46.5 µM (active)
same,outcome,[12],inactive
same,outcome,[13],inactive
same,outcome,[5],inactive
same,outcome,[6],inactive
same,outcome,[14],inactive
same,AC50,[15],23.2 µM (active)
same,AC50,[16],13.8 µM (active)
same,AC50,[17],0.828 µM (active)
same,AC50,[10],60.9 µM (active)
Cc1cc(F)ccc1-c1cc(N2CC[C@@H](O)[C@H]2CO)ncc1N(C)C(=O)C(C)(C)c1cc(C(F)(F)F)cc(C(F)(F)F)c1,AC50,AR (gene 367) [4],6.76 µM (active)
